Experimental data: PubChem BioAssay (NCI)
About 83,000 compounds went through this panel and 20% of them were active in at least one assay; those are over-represented in the sample as a whole.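 Cell lines were cultured in 96-well plates, exposed to a single compound concentration, and assessed for percent growth 48 hours later.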 Activity calls are given as the source filed them. How the source made its calls: active means growth percent below 10; inactive means the rest.

What was measured:
Assay in all cases: NCI-60 one-dose screen, 48 h (100 = growth as untreated, 0 = no growth, -100 = all killed)
Conditions in all cases: 10 µM unless noted
HCT-15 colon = test system: HCT-15 colon
HT29 colon = test system: HT29 colon
SNB-75 CNS = test system: SNB-75 CNS
SNB-19 CNS = test system: SNB-19 CNS
U251 CNS = test system: U251 CNS
PC-3 prostate = test system: PC-3 prostate
UACC-62 melanoma = test system: UACC-62 melanoma
LOX IMVI melanoma = test system: LOX IMVI melanoma
SK-MEL-28 melanoma = test system: SK-MEL-28 melanoma
SK-MEL-5 melanoma = test system: SK-MEL-5 melanoma

Measured: growth

CC(C)CCCCCOC(=O)c1ccccc1SSc1ccccc1C(=O)OCCCCCC(C)C
inactive: HCT-15 colon 104% | HT29 colon 122% | SNB-75 CNS 87.2% | SNB-19 CNS 103% | U251 CNS 110% | PC-3 prostate 88.6% | UACC-62 melanoma 96.2% | LOX IMVI melanoma 100% | SK-MEL-28 melanoma 114%

CC(=O)NCCN
inactive: HCT-15 colon 94% | HT29 colon 101% | SNB-75 CNS 89.7% | SNB-19 CNS 98.8% | U251 CNS 97.3% | PC-3 prostate 92.3% | SK-MEL-5 melanoma 108% | LOX IMVI melanoma 93.3% | SK-MEL-28 melanoma 108%

CC(C)(C)c1ccc(OCCOC(=O)CBr)cc1
inactive: HCT-15 colon 97.9% | HT29 colon 104% | SNB-75 CNS 84.6% | SNB-19 CNS 104% | U251 CNS 103% | PC-3 prostate 110% | UACC-62 melanoma 93.6% | LOX IMVI melanoma 97.8%

O=C(NCCO)C(F)(F)F
inactive: HCT-15 colon 96.9% | HT29 colon 104% | SNB-75 CNS 101% | SNB-19 CNS 94.6% | U251 CNS 97.1% | PC-3 prostate 103% | UACC-62 melanoma 102% | LOX IMVI melanoma 103%

COC(=O)c1ccc2[nH]c(O)c(C(=Nc3ccc(N(C)C(=O)CN4CCN(C)CC4)cc3)c3ccc(CCO)cc3)c2c1
inactive: HCT-15 colon 82.1% | HT29 colon 43.8% | SNB-75 CNS 18.1% | SNB-19 CNS 31.4% | U251 CNS 31.3% | PC-3 prostate 56.4% | SK-MEL-5 melanoma 50% | LOX IMVI melanoma 37.5% | SK-MEL-28 melanoma 38.3%

Cc1ncc(C(=O)Nc2ccc(CN3CCN(C)CC3)c(C(F)(F)F)c2)cc1C#Cc1c(N)ncc2ccc(F)cc12
active: HCT-15 colon -93.2% | HT29 colon -87.4% | SNB-75 CNS -3.33% | SNB-19 CNS -99.6% | U251 CNS -88.3% | PC-3 prostate -83.6% | UACC-62 melanoma -28.7% | LOX IMVI melanoma -74.2% | SK-MEL-28 melanoma -85.8%

CC(=O)NNC(=O)c1sc(NC(C)=O)nc1C
inactive: HCT-15 colon 95.7% | HT29 colon 87.3% | SNB-75 CNS 99.2% | SNB-19 CNS 92.4% | U251 CNS 102% | PC-3 prostate 90.8% | UACC-62 melanoma 91.9% | LOX IMVI melanoma 94.4% | SK-MEL-28 melanoma 95.9%

COc1cccc(Cn2cc3c(c2)-c2oncc2CC3)c1
inactive: HCT-15 colon 18.7% | SNB-75 CNS 25.2% | SNB-19 CNS 39.4% | U251 CNS 31.7% | PC-3 prostate 27.4% | LOX IMVI melanoma 34.7% | SK-MEL-28 melanoma 51.9%
active: HT29 colon 9.25% | SK-MEL-5 melanoma 6.37%

C/C=C(/C)C(=O)OC1C=C(CO)C(=O)C(OC(=O)C(C)(O)C(C)Cl)C1C(C)C (configuration not stated)
active: HCT-15 colon -20.7% | HT29 colon -32.5% | SNB-19 CNS -1.69% | U251 CNS -50% | PC-3 prostate -24.8% | UACC-62 melanoma -77% | LOX IMVI melanoma -75.4% | SK-MEL-28 melanoma -48.9%
inactive: SNB-75 CNS 20%

COC(=O)Nc1nc2ccc(C(=O)c3ccccc3N(C)C3COC3)cc2[nH]1
inactive: HCT-15 colon 23.5% | SNB-75 CNS 16.4% | SNB-19 CNS 37.8% | U251 CNS 21.4% | PC-3 prostate 23% | SK-MEL-5 melanoma 22.6% | LOX IMVI melanoma 30.8% | SK-MEL-28 melanoma 63.6%
active: HT29 colon 9.07%

O=Nc1c(-c2c(O)[nH]c3cc(Br)ccc23)[nH]c2ccccc12
inactive: SNB-19 CNS 15.1% | U251 CNS 29.4% | UACC-62 melanoma 38.9%
active: HCT-15 colon 1.93% | HT29 colon 0.864% | SNB-75 CNS -13.3% | PC-3 prostate -2.93% | LOX IMVI melanoma 8.85% | SK-MEL-28 melanoma -100%

COc1ccc(/C=C2\SC(=O)N(Cc3cc(=O)oc4ccc(OC)cc34)C2=O)cc1
inactive: HCT-15 colon 89.9% | HT29 colon 95.8% | SNB-75 CNS 74.3% | SNB-19 CNS 87% | U251 CNS 98.9% | PC-3 prostate 93.1% | SK-MEL-5 melanoma 87.4% | LOX IMVI melanoma 85.7% | SK-MEL-28 melanoma 95.1%

CCCCCCCCCc1cc[n+](CC(=O)c2ccc([N+](=O)[O-])cc2)cc1
active: HCT-15 colon -18.2% | HT29 colon -52.1% | U251 CNS 8.48% | PC-3 prostate -0.775% | UACC-62 melanoma -6.32% | LOX IMVI melanoma -77.2%
inactive: SNB-75 CNS 23.9% | SNB-19 CNS 13.8% | SK-MEL-28 melanoma 12.3%

CCOC(=O)c1c2c(cn1Cc1ccccc1)-c1oncc1CC2
inactive: HCT-15 colon 105% | HT29 colon 111% | SNB-75 CNS 84% | SNB-19 CNS 84.9% | U251 CNS 72.7% | PC-3 prostate 97.3% | SK-MEL-5 melanoma 102% | LOX IMVI melanoma 98.9% | SK-MEL-28 melanoma 108%

Cn1cnc2nc[nH]c2c1=S
inactive: HCT-15 colon 101% | HT29 colon 94.5% | SNB-75 CNS 79.2% | SNB-19 CNS 103% | U251 CNS 103% | PC-3 prostate 86.4% | UACC-62 melanoma 98.5% | LOX IMVI melanoma 99.4% | SK-MEL-28 melanoma 112%

COc1ccc(C(=O)NCCNc2nccc(-c3c(-c4ccc(F)cc4)nc4sccn34)n2)cc1
inactive: HCT-15 colon 36.6% | HT29 colon 14.6% | SNB-75 CNS 50.9% | SNB-19 CNS 61.9% | U251 CNS 55.4% | PC-3 prostate 49.5% | UACC-62 melanoma 47.4% | LOX IMVI melanoma 43.3% | SK-MEL-28 melanoma 76.7%

COc1ccccc1CNCCCN1C(=O)c2ccc3c4c(ccc(c24)C1=O)C(=O)N(CCCNCc1ccccc1OC)C3=O
active: HCT-15 colon -69.2% | HT29 colon -59.5% | SNB-75 CNS -95.7% | SNB-19 CNS -68.8% | U251 CNS -89.5% | PC-3 prostate -59.9% | SK-MEL-5 melanoma -100% | LOX IMVI melanoma -63.1% | SK-MEL-28 melanoma -90.6%

N#CCCCCCCCCCCC#N
inactive: HCT-15 colon 99.4% | HT29 colon 95.7% | SNB-75 CNS 103% | SNB-19 CNS 109% | U251 CNS 105% | PC-3 prostate 95.8% | SK-MEL-5 melanoma 110% | LOX IMVI melanoma 99.4% | SK-MEL-28 melanoma 111%

O=C(Cc1ccccc1[N+](=O)[O-])c1ccc2c(c1)OCO2
inactive: HCT-15 colon 104% | HT29 colon 102% | SNB-75 CNS 91.3% | SNB-19 CNS 97.7% | U251 CNS 98.8% | PC-3 prostate 96.8% | SK-MEL-5 melanoma 103% | LOX IMVI melanoma 96.9% | SK-MEL-28 melanoma 105%

COc1ccc(-c2nc(SCC(C)C)nc(Nc3ccc([N+](=O)[O-])cc3)c2C#N)cc1
inactive: HCT-15 colon 101% | HT29 colon 97.1% | SNB-75 CNS 88.1% | SNB-19 CNS 88.4% | U251 CNS 80.9% | PC-3 prostate 92.6% | UACC-62 melanoma 99% | LOX IMVI melanoma 91.7% | SK-MEL-28 melanoma 107%

CC(=O)Nc1nc(C)c(C(=O)N/N=C/N2CCCCC2)s1
inactive: HCT-15 colon 111% | HT29 colon 109% | SNB-75 CNS 81.6% | SNB-19 CNS 103% | U251 CNS 105% | SK-MEL-5 melanoma 113% | UACC-62 melanoma 107% | LOX IMVI melanoma 103% | SK-MEL-28 melanoma 114%

O=C(Nc1ccc(-n2cc(-c3ccncc3)c(-c3ccc(Cl)c(O)c3)n2)cc1)c1cc(Cl)cc(Cl)c1
active: HT29 colon 1.94% | SK-MEL-5 melanoma -85.1%
inactive: HCT-15 colon 11.1% | SNB-75 CNS 16.4% | SNB-19 CNS 72.4% | U251 CNS 41.9% | UACC-62 melanoma 39.2% | LOX IMVI melanoma 40.3% | SK-MEL-28 melanoma 29.7%

N#Cc1c2ncccc2c2nnc3cc(Cl)c(Cl)cc3n12
inactive: HCT-15 colon 82.9% | HT29 colon 95.2% | SNB-75 CNS 67.1% | SNB-19 CNS 101% | U251 CNS 90.6% | SK-MEL-5 melanoma 92.4% | UACC-62 melanoma 90.8% | LOX IMVI melanoma 97.4% | SK-MEL-28 melanoma 80.9%

O=C1c2ccccc2CCc2ccccc21
inactive: HCT-15 colon 105% | HT29 colon 103% | SNB-75 CNS 91.8% | SNB-19 CNS 100% | U251 CNS 93.1% | SK-MEL-5 melanoma 98.6% | UACC-62 melanoma 95.6% | LOX IMVI melanoma 93.6% | SK-MEL-28 melanoma 106%

CCOC(=O)c1sc(NS(=O)(=O)c2ccccc2)nc1C
inactive: HCT-15 colon 115% | HT29 colon 124% | SNB-75 CNS 97.9% | SNB-19 CNS 107% | U251 CNS 109% | LOX IMVI melanoma 105% | SK-MEL-28 melanoma 123%

CC1(C)CC(=O)C2=C(C1)Oc1nc(N)c(C#N)c(N)c1C2c1ccc(F)cc1 (configuration not stated)
inactive: HCT-15 colon 123% | HT29 colon 99.6% | SNB-75 CNS 101% | SNB-19 CNS 113% | U251 CNS 107% | PC-3 prostate 113% | UACC-62 melanoma 85.6% | LOX IMVI melanoma 96.6% | SK-MEL-28 melanoma 110%

O=C(NC1CCN(Cc2ccccc2)CC1)c1cc(-c2cccnc2)nc2ccc(Cl)cc12
active: HCT-15 colon 9.1% | HT29 colon 4.33% | UACC-62 melanoma 8.77%
inactive: SNB-75 CNS 95.6% | SNB-19 CNS 91.4% | U251 CNS 56.2% | PC-3 prostate 69.2% | LOX IMVI melanoma 45.2% | SK-MEL-28 melanoma 94.1%

O=C(Nc1cccc2[nH]c(C(F)(F)F)nc12)c1ccc(F)cc1
inactive: HCT-15 colon 96.9% | HT29 colon 99.3% | SNB-75 CNS 97.3% | SNB-19 CNS 78.6% | U251 CNS 71.7% | SK-MEL-5 melanoma 69.5% | UACC-62 melanoma 51.6% | LOX IMVI melanoma 87.8% | SK-MEL-28 melanoma 79.7%

CCOC(=O)CNS(=O)(=O)CC(=O)c1ccccc1
inactive: HCT-15 colon 110% | HT29 colon 80.1% | SNB-75 CNS 69.4% | SNB-19 CNS 94.3% | U251 CNS 96.7% | PC-3 prostate 92% | UACC-62 melanoma 95.3% | LOX IMVI melanoma 104% | SK-MEL-28 melanoma 127%
